Reference: PubChem BioAssay (NCI)
This is part of a sample that, as a whole, favours compounds with a hit. Of some 83,000 tested, about 20% had one in any assay.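 How to read the values: 0–100, growth inhibition (40 = 60% inhibited); 0, no net growth; -100 to 0, cell death (-40 = 40% of starting cells died; -100 = all dead).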 The source made the active and inactive calls. How the source made its calls: active means growth percent below 10; inactive means the rest.

What was measured:
Assay in all cases: NCI-60 one-dose screen, 48 h (100 = growth as untreated, 0 = no growth, -100 = all killed)
DU-145 prostate = conditions: 10 µM unless noted
K-562 leukemia = conditions: 10 µM unless noted
MALME-3M melanoma = conditions: 10 µM unless noted
RXF 393 renal = conditions: 10 µM unless noted
SF-295 CNS = conditions: 10 µM unless noted
UACC-257 melanoma = conditions: 10 µM unless noted
SNB-19 CNS = conditions: 10 µM unless noted
SK-MEL-5 melanoma = conditions: 10 µM unless noted
LOX IMVI melanoma = conditions: 10 µM unless noted
ACHN renal = conditions: 10 µM unless noted
HL-60(TB) leukemia = conditions: 10 µM unless noted
CCRF-CEM leukemia = conditions: 10 µM unless noted
MOLT-4 leukemia = conditions: 10 µM
OVCAR-8 ovarian = conditions: 10 µM unless noted
IGROV1 ovarian = conditions: 10 µM
OVCAR-3 ovarian = conditions: 10 µM unless noted
NCI/ADR-RES ovarian = conditions: 10 µM unless noted
T-47D breast = conditions: 10 µM unless noted
HCC-2998 colon = conditions: 10 µM unless noted
SK-MEL-2 melanoma = conditions: 10 µM unless noted

Row | Compound | growth (DU-145 prostate) | growth (K-562 leukemia) | growth (MALME-3M melanoma) | growth (RXF 393 renal) | growth (SF-295 CNS) | growth (UACC-257 melanoma) | growth (SNB-19 CNS) | growth (SK-MEL-5 melanoma) | growth (LOX IMVI melanoma) | growth (ACHN renal) | growth (HL-60(TB) leukemia) | growth (CCRF-CEM leukemia) | growth (MOLT-4 leukemia) | growth (OVCAR-8 ovarian) | growth (IGROV1 ovarian) | growth (OVCAR-3 ovarian) | growth (NCI/ADR-RES ovarian) | growth (T-47D breast) | growth (HCC-2998 colon) | growth (SK-MEL-2 melanoma)
1 | C=CC(O)CN1CC1CC (configuration not stated) | 108% (inactive) | 101% (inactive) | 110% (inactive) | 115% (inactive) | 102% (inactive) | 88.6% (inactive) | 97.8% (inactive) | 115% (inactive) | 92.6% (inactive) | 102% (inactive) | 101% (inactive) | 116% (inactive) | 96.2% (inactive) | 89.1% (inactive) | 108% (inactive) | 111% (inactive) | 97.4% (inactive) | 101% (inactive) | 96.2% (inactive) | 
2 | O=c1cc[nH]c(=O)o1 | 104% (inactive) | 105% (inactive) | 95.2% (inactive) | 114% (inactive) | 101% (inactive) |  | 108% (inactive) | 105% (inactive) | 97.9% (inactive) | 115% (inactive) | 80.2% (inactive) |  | 97.4% (inactive) | 96.6% (inactive) | 104% (inactive) | 107% (inactive) | 111% (inactive) | 96.3% (inactive) | 116% (inactive) | 93.3% (inactive)
3 | O=C(O)c1[nH]c(=O)[nH]c(=O)c1F | 96.6% (inactive) | 107% (inactive) | 113% (inactive) | 103% (inactive) | 89.2% (inactive) | 103% (inactive) |  |  | 84.6% (inactive) | 77% (inactive) | 117% (inactive) | 78.4% (inactive) | 49.7% (inactive) | 81.7% (inactive) | 95.1% (inactive) | 106% (inactive) | 95% (inactive) | 104% (inactive) | 64.9% (inactive) | 110% (inactive)
4 | COC(=O)C[Se]C(=O)c1ccccc1OC(C)=O | 61.8% (inactive) | 79% (inactive) | 69.9% (inactive) | 78.9% (inactive) | 53.3% (inactive) | 59.7% (inactive) | 83.9% (inactive) | 90.6% (inactive) | 59.6% (inactive) | 72% (inactive) | -4.01% (active) | 76.6% (inactive) | 86% (inactive) | 45.4% (inactive) | 52% (inactive) | 84.5% (inactive) | 24.2% (inactive) | 84.5% (inactive) | 62.1% (inactive) | 87.4% (inactive)
5 | C/C(=C\c1cc(C(F)(F)F)n(-c2ccc(N)cc2)n1)[C@@H]1C[C@@H]2O[C@]2(C)CCC[C@H](C)[C@H](O)[C@@H](C)C(=O)C(C)(C)[C@@H](O)CC(=O)O1 | -23.9% (active) | 6.37% (active) | 58.1% (inactive) | -8.53% (active) | 2.01% (active) | 26.6% (inactive) | 21.1% (inactive) |  | 4.2% (active) | 31.9% (inactive) | 0.265% (active) | 12.8% (inactive) | 4.35% (active) | 0.138% (active) | 31.1% (inactive) | -0.038% (active) | 7.67% (active) | 12.8% (inactive) | 8.18% (active) | 
6 | COc1ccc(C(c2ccc(OC)cc2)C(Cl)(Cl)Cl)cc1 | 107% (inactive) | 65.7% (inactive) | 91.8% (inactive) | 73.4% (inactive) | 102% (inactive) | 78.8% (inactive) | 84% (inactive) | 80.2% (inactive) |  | 92.1% (inactive) | 72.5% (inactive) | 55.6% (inactive) | 85.8% (inactive) | 86.7% (inactive) | 76.4% (inactive) |  | 89.6% (inactive) | 68.4% (inactive) | 94.4% (inactive) | 77.4% (inactive)
7 | Nc1cccc2c1Oc1ccccc1O2 | 120% (inactive) | 96.4% (inactive) | 97.3% (inactive) | 145% (inactive) | 119% (inactive) | 102% (inactive) | 114% (inactive) | 86% (inactive) | 93.1% (inactive) | 99.2% (inactive) | 107% (inactive) | 87.7% (inactive) | 103% (inactive) | 104% (inactive) | 2.63% (active) | 103% (inactive) | 113% (inactive) | 115% (inactive) | 109% (inactive) | 98% (inactive)
8 | COC(=O)C(=[N+]=[N-])C(=O)OC | 112% (inactive) | 95.5% (inactive) | 110% (inactive) | 102% (inactive) | 101% (inactive) | 96.4% (inactive) | 103% (inactive) | 104% (inactive) | 103% (inactive) | 94% (inactive) | 100% (inactive) | 61.4% (inactive) | 105% (inactive) | 101% (inactive) | 110% (inactive) | 118% (inactive) | 108% (inactive) | 109% (inactive) | 108% (inactive) | 91.2% (inactive)
9 | O=C(O)c1cccc(CCl)c1 | 108% (inactive) | 101% (inactive) | 110% (inactive) | 112% (inactive) |  | 94.2% (inactive) | 114% (inactive) | 113% (inactive) | 95.8% (inactive) | 100% (inactive) | 93.4% (inactive) |  | 93.2% (inactive) | 96.5% (inactive) |  | 109% (inactive) | 103% (inactive) | 96.3% (inactive) | 112% (inactive) | 103% (inactive)
10 | Oc1ccc2c3c1O[C@H]1c4[nH]c5ccccc5c4C[C@@]4(O)C(C2)N(CC2CC2)CC[C@]314 | 96.6% (inactive) | 77.7% (inactive) | 122% (inactive) |  | 98.3% (inactive) | 97.4% (inactive) | 106% (inactive) | 96.4% (inactive) | 87.3% (inactive) | 89.7% (inactive) | 98.6% (inactive) | 89.7% (inactive) | 74.4% (inactive) | 93.2% (inactive) | 97.5% (inactive) | 89.1% (inactive) | 92.1% (inactive) | 84.8% (inactive) | 90% (inactive) | 90.1% (inactive)
11 | CCOC(=O)/C(C#N)=C/c1ccc(N(CCCl)CCCl)cc1 | 98.8% (inactive) | 98.6% (inactive) | 99.7% (inactive) | 93.3% (inactive) | 43.6% (inactive) | 103% (inactive) | 106% (inactive) | 97.9% (inactive) | 92% (inactive) | 72.8% (inactive) | 85.2% (inactive) |  | 84.7% (inactive) | 71.6% (inactive) | 48.4% (inactive) | 108% (inactive) | 94.8% (inactive) | 80.6% (inactive) | 105% (inactive) | 99.2% (inactive)
12 | COc1cc(C2(C#N)CCN(C)CC2)cc(OC)c1OC | 113% (inactive) | 97.5% (inactive) | 113% (inactive) | 114% (inactive) | 98.8% (inactive) | 108% (inactive) | 102% (inactive) | 107% (inactive) | 93.8% (inactive) | 98.5% (inactive) | 95% (inactive) | 116% (inactive) | 83.3% (inactive) | 101% (inactive) | 109% (inactive) | 108% (inactive) | 104% (inactive) | 98.1% (inactive) |  | 109% (inactive)
13 | O=C1NC2(CCNCC2)Nc2ccccc21 | 108% (inactive) |  | 117% (inactive) | 111% (inactive) | 107% (inactive) | 85.7% (inactive) | 96.2% (inactive) | 114% (inactive) | 102% (inactive) | 110% (inactive) | 95.6% (inactive) | 94.9% (inactive) | 84.7% (inactive) | 84.4% (inactive) | 113% (inactive) | 108% (inactive) | 109% (inactive) | 109% (inactive) | 103% (inactive) | 98.1% (inactive)
14 | CCC(/C=C(C)/C=C/C(=O)c1c(O)c(-c2ccc(O)cc2)c[nH]c1=O)CO (configuration not stated) | 9.29% (active) | 7.07% (active) |  | 104% (inactive) | 81.1% (inactive) | 92.4% (inactive) | 90.6% (inactive) | 99.9% (inactive) | 87.2% (inactive) | 104% (inactive) | 4.76% (active) | 7.28% (active) | 31.5% (inactive) | 92.4% (inactive) |  | 41.8% (inactive) | 96.2% (inactive) | 92.6% (inactive) | 106% (inactive) | 88.7% (inactive)
15 | CCCCCCCCCCOc1ccc(C(=O)Oc2ccc(CSP3(=O)OCC4OC(n5ccc(=O)[nH]c5=O)C(F)C4OP(=O)(O)OCC4OC(n5cnc6c(N)ncnc65)C(F)C4O3)cc2)cc1 (configuration not stated) | 106% (inactive) | 66.1% (inactive) | 110% (inactive) | 72.6% (inactive) | 105% (inactive) | 21.3% (inactive) | 103% (inactive) | 111% (inactive) | 85.3% (inactive) |  | -12.8% (active) | 87.1% (inactive) | 68.4% (inactive) | 104% (inactive) | 95.3% (inactive) | 97.6% (inactive) | 105% (inactive) | 96.4% (inactive) | 102% (inactive) | 76.3% (inactive)
16 | CC(C)CCC1(CCO)C(=O)NC(=S)NC1=O | 107% (inactive) | 120% (inactive) |  | 120% (inactive) | 103% (inactive) | 100% (inactive) | 105% (inactive) | 105% (inactive) | 104% (inactive) | 103% (inactive) | 98.1% (inactive) | 115% (inactive) | 113% (inactive) |  | 116% (inactive) | 108% (inactive) | 114% (inactive) | 112% (inactive) | 107% (inactive) | 101% (inactive)
17 | COc1cc[c]([Hg][Cl])cc1 |  | 17% (inactive) | 47.3% (inactive) | -42.2% (active) | 93.3% (inactive) | 65.5% (inactive) | 28.6% (inactive) | 30.5% (inactive) | -84.2% (active) | 86.5% (inactive) | -22.4% (active) | -20.8% (active) | -7.01% (active) |  | 15.1% (inactive) | -71.5% (active) | 86.2% (inactive) | -3.04% (active) | 88.7% (inactive) | 39.9% (inactive)
